Sfp inh – qHTS Assay for Inhibitors of Bacillus subtilis Sfp phosphopantetheinyl transferase (PPTase); Potency, µM, most hits filed as inhibitors; Biochemical Sfp PPTase activity, qHTS; 4'-phosphopantetheinyl transferase ffp (Bacillus subtilis), Q9F4F7; actives 3.5% (n = 310,000);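 further: the enzyme is Sfp with the accession as filed and its product quenches rhodamine fluorescence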
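Sfp 15 nM + cpd, 15 min RT; start w/ rhodamine-CoA 5 uM, BHQ-2-YbbR 12.5 uM (final); 50 mM Hepes pH 7.6, 10 mM MgCl2, 0.01% NP-40, 0.01% BSA; read 525/598 nm at 0 and 30 min.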
BAZ2B block – qHTS Assay for Inhibitors of BAZ2B | Bromodomain adjacent to zinc finger domain protein 2B (Homo sapiens), Q9UIF8 | AID 504333, 2011 | AlphaScreen BAZ2B-H3K14Ac peptide displacement | Potency, µM (highest dose often 114 µM), actives largely listed as inhibitors | actives 4.4% (n = 360,000); further: nearly all actives have a fitted effect of over 60% in size
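AlphaScreen displacement: compounds (up to 110uM) incubated 30 min at room temperature with a preformed 50 nM BAZ2B/50 nM biotinylated H3K14Ac peptide complex in PBS pH 7.4 with Tween-20. Donor and acceptor beads at 10 ug/mL final added, 20 min light-protected before reading.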
G9a block – qHTS Assay for Inhibitors of Histone Lysine Methyltransferase G9a; Histone-lysine N-methyltransferase EHMT2 (Homo sapiens), Q96KQ7; G9a H3K9 monomethylation, AlphaScreen, 2 h; Potency, µM (titrated, usually from 102 µM), actives largely listed as inhibitors; actives 8.8% (n = 350,000); AID 504332, 2011; further: nearly all actives have a fitted effect of over 75% in size
Target sequence (Q96KQ7 913-1193 limits assumed): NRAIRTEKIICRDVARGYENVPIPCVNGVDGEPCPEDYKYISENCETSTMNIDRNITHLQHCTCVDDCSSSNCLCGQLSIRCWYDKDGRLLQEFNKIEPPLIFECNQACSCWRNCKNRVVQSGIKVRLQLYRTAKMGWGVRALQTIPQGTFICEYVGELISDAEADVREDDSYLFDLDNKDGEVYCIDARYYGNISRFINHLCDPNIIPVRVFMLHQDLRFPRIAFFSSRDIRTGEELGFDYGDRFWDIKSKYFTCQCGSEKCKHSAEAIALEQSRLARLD
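Quantitative HTS format: methyltransferase activity on a biotin-tagged H3K9 peptide is measured by AlphaScreen, using a rabbit anti-monomethyl-H3K9 antibody with streptavidin donor and anti-IgG acceptor beads. Final levels are 20 nM enzyme, 500 nM peptide, 20 uM SAM; 2 h RT.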
PLK1 PBD block – qHTS for Inhibitors of PLK1-PDB (polo-like kinase 1 - polo-box domain): Primary Screen; Serine/threonine-protein kinase PLK1 (Homo sapiens), P53350; Plk1 PBD binding of FITC phosphopeptide, fluorescence polarization; Potency, µM, most hits filed as inhibitors; actives 2.8% (n = 360,000); AID 720504, 2013; further: series mostly up to about 57 µM; nearly all actives have a fitted effect of over 65% in size
JMJD2A Tudor inh – qHTS Assay for Inhibitors of JMJD2A-Tudor Domain | AlphaScreen JMJD2A-Tudor / H3K4me3 peptide binding | Potency, µM (highest dose often 114 µM), usual class: inhibitors | actives 4.4% (n = 390,000); further: nearly all actives have a fitted effect of over 50% in size
HP1b binding inh – HTS for Inhibitors of HP1-beta Chromodomain Interactions with Methylated Histone Tails. Potency, µM (highest dose often 114 µM), most hits filed as inhibitors. Chromobox protein homolog 1 (Homo sapiens), P83916. actives 0.56% (n = 390,000). AlphaScreen HP1-beta / biotin-H3K9me3 peptide binding; further: nearly all actives have a fitted effect of over 70% in size
Target sequence (P83916 whole entry, looked up): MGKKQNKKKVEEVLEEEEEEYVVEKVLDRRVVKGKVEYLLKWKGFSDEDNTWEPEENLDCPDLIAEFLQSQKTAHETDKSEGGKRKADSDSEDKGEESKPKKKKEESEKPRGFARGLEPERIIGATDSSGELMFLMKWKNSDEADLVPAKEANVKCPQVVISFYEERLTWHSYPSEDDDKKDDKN
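AlphaScreen: HP1-beta (50 nM) preformed 30 min with biotin-H3(1-18)K9me3 peptide (50 nM) in PBS pH 7.4, 0.01% Tween-20. Compound added for 30 min at RT, then streptavidin donor/nickel chelate acceptor beads (10 ug/mL) for 30 min.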
Of the large screens only hits and unclear results are named; the others gave an inactive call. An excerpt weighted towards active compounds, which were near 12% of everything screened. The call rests on the fitted dose curve; in most records, active means well fitted curve in the direction sought with a large enough effect; inconclusive means small, poorly fitted or top-dose-only effect, or another doubt; inactive means no such curve, though single readings can be large; an effect the other way counts as inactive or inconclusive.

O=C(NCc1n[nH]c(=S)n1-c1ccc(Br)cc1)c1cccs1	G9a block 10µM, PLK1 PBD block inconclusive, JMJD2A Tudor inh 25µM
COc1ccc(N(C(C)=O)C2SC(=O)N(c3ccccc3)C2=O)cc1 (stereo not given)	none (no result: Sfp inh, BAZ2B block, G9a block, PLK1 PBD block)
Cc1cc2c(s1)c(C=O)c(C(=O)NCc1ccccc1F)n2C	none (no result: Sfp inh, PLK1 PBD block, JMJD2A Tudor inh, HP1b binding inh)
Cc1ccccc1NC(=S)NC(=O)COc1ccccc1C	none (no result: G9a block)
O=c1c2c([N+](=O)[O-])cc([N+](=O)[O-])cc2sn1-c1ccc(Br)cc1	Sfp inh 8.9µM, BAZ2B block 5µM, G9a block 1.4µM, PLK1 PBD block 2.7µM, JMJD2A Tudor inh 18µM, HP1b binding inh 7.9µM
O=C(O)c1ccc(N2Cc3ccccc3C2)cc1O	BAZ2B block inconclusive, G9a block 8.9µM, PLK1 PBD block inconclusive, JMJD2A Tudor inh inconclusive
CCc1ccc(C(=O)c2cn(CC(=O)Nc3ccc4c(c3)OCO4)c3ccc(CC)cc3c2=O)cc1	BAZ2B block 79.4µM, G9a block inconclusive (no result: Sfp inh, PLK1 PBD block)
CNC(=O)COC(=O)c1cc(-c2ccco2)nc2ccccc12	Sfp inh 28µM, BAZ2B block 50µM, G9a block 10µM, PLK1 PBD block 24µM, JMJD2A Tudor inh 20µM, HP1b binding inh 45µM
CCOC(=O)c1[nH]cnc1C(=O)Nc1ccccc1OC	BAZ2B block 89µM, G9a block inconclusive, JMJD2A Tudor inh inconclusive
CC(/C=C1\SC(=S)N(NC(=O)c2ccc(O)cc2)C1=O)=C\c1ccccc1	Sfp inh 50.1µM, BAZ2B block 31.6µM, G9a block inconclusive, JMJD2A Tudor inh inconclusive, HP1b binding inh inconclusive
CCOc1ccc(/C(O)=C2/C(=O)C(=O)N(CCCN3CCOCC3)C2c2ccc(C)cc2)cc1C (stereo not given)	G9a block inconclusive
CC1(C)CC(=O)C(N=Nc2ccc(-c3ccccc3)cc2)=C(O)C1	JMJD2A Tudor inh inconclusive
COC(=O)C/C=C\[C@H](C)[C@@H](OCc1ccccc1Br)C(C)C	none (no result: BAZ2B block, G9a block, PLK1 PBD block, JMJD2A Tudor inh, HP1b binding inh)
COc1cc(OC)c(NC(=O)Nc2cc(C)on2)cc1Cl	none (no result: BAZ2B block, G9a block, PLK1 PBD block, JMJD2A Tudor inh, HP1b binding inh)
CC1CCCN(CCOc2ccc3ccccc3c2Br)C1 (stereo not given)	Sfp inh 16µM, BAZ2B block 22µM, G9a block inconclusive, JMJD2A Tudor inh inconclusive, HP1b binding inh inconclusive
COc1cccc(/C=C/C(=O)NCc2cn3cc(Cl)ccc3n2)c1	none
O=C(COc1cc2oc(=O)cc(-c3ccccc3)c2cc1Cl)NCCN1CCOCC1	none
COc1ccc(C[C@@H]2CN3C(=NC[C@@H]3Cc3ccc(O)cc3)N2C[C@H](C)NC(=O)CCC2CCCCC2)cc1	Sfp inh 79.4µM, PLK1 PBD block 26.7µM, JMJD2A Tudor inh inconclusive (no result: G9a block)
COc1ccc(CC(N)c2csc(Nc3nncc4ccccc34)n2)cc1 (stereo not given)	none (no result: Sfp inh, BAZ2B block, G9a block, JMJD2A Tudor inh, HP1b binding inh)
O=C(c1ccco1)N1CCC2(CCN(Cc3ccccc3)CC2)CC1	none (no result: BAZ2B block, PLK1 PBD block, JMJD2A Tudor inh, HP1b binding inh)
COC(=O)c1cc2c(ccn2-c2ccc(F)cc2)n1Cc1ccc(OC(C)=O)cc1	BAZ2B block inconclusive, G9a block 50.1µM, JMJD2A Tudor inh inconclusive
Cc1cccc(N2CCN(C(=O)Cc3cn(C)c4ccccc34)CC2)c1C	BAZ2B block inconclusive, G9a block 50µM, PLK1 PBD block 12µM, JMJD2A Tudor inh 18µM, HP1b binding inh inconclusive
COc1ccc(NC2=NCCC(=O)N2Cc2cccs2)cc1	Sfp inh inconclusive, BAZ2B block inconclusive, G9a block 45µM
O=C(NC(NC1CCS(=O)(=O)C1)C(=O)c1cccs1)c1ccccc1 (stereo not given)	none
CN(C)c1nc(NCc2ccccc2)nc(N/N=C/c2ccc(Br)cc2)n1	none
O=C(Nc1c(C(=O)N2CCOCC2)oc2ccccc12)c1ccccc1Cl	none (no result: G9a block)
O=C1/C(=C\c2cc(Cl)c(O)c(Cl)c2)SC(=S)N1Cc1ccccc1	Sfp inh inconclusive, BAZ2B block 50µM, G9a block 14µM, JMJD2A Tudor inh 50µM, HP1b binding inh inconclusive
COCOc1ccc(/C=C/C(=O)c2c(OCOC)cc(OCOC)c(CC=C(C)C)c2O)cc1OCOC	JMJD2A Tudor inh inconclusive (no result: Sfp inh, BAZ2B block, G9a block)
O=C(/C=C/c1ccc(N2CCCCC2)c([N+](=O)[O-])c1)c1ccc(S(=O)(=O)N2CCCC2)cc1	BAZ2B block inconclusive, G9a block 4.5µM, HP1b binding inh inconclusive

Screening data as filed in PubChem.
